High-throughput results deposited in PubChem by National Center for Advancing Translational Sciences (NCATS).
Only some compounds are listed: those with a hit (about 19% of all), similar ones and a draw of the others.
TDP1 inh – TDP1 (human) enzyme inhibition | Q9NUW8 | recombinant TDP1, AlphaScreen DNA substrate cleavage | Potency, µM (top dose mostly 130 µM), usual class: inhibitors | 0.28% of 350,000 active | AID 485290; also: nearly all actives have a fitted effect of over 40% in size
Target sequence (Q9NUW8 whole entry, looked up): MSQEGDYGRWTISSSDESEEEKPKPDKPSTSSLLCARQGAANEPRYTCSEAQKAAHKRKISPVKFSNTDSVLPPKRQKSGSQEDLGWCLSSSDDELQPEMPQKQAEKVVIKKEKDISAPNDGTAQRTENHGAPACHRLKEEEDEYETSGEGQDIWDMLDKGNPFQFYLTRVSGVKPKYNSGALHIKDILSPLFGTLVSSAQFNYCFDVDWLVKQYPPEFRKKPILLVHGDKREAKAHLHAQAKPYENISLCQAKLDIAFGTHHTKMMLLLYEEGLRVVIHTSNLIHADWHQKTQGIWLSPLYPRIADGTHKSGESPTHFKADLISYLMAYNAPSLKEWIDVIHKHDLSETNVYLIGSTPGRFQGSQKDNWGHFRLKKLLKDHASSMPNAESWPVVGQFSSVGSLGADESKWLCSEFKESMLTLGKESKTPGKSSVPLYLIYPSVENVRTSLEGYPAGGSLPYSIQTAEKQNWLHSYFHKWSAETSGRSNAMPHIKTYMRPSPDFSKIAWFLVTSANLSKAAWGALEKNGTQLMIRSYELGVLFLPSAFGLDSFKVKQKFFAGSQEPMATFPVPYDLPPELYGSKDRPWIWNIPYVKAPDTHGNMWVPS
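AlphaScreen read-out: signal falls as enzyme removes the 3' tyrosine-FITC from a 5'-biotinylated DNA oligo (15 nM, 5 min, RT). Enzyme was E. coli-made recombinant Tdp1 at 1 nM, exposed to compound for 15 min beforehand; beads 10 ug/ml, 10 min.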
TDP1 cell noCPT – qHTS for Inhibitors of human tyrosyl-DNA phosphodiesterase 1 (TDP1): qHTS in cells in absence of CPT; DT40 Tdp1-/- hTDP1 cells, no CPT, ATP luminescence, 48 h; Potency, µM (titrated, usually from 46.2 µM), usual class: inhibitors; 15% of 420,000 active; also: nearly all actives have a fitted effect of over 55% in size
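Readout: luminescence from CellTiter-Glo after 30 min in the dark at RT. Cells: DT40 Tdp1-/- with stable hTDP1, 400/well. Exposure: compounds alone, ≥48 hr, 37 °C.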
TDP1 cell CPT – DT40-hTDP1 cell growth loss with CPT; chicken DT40 Tdp1-/-;hTDP1 cells + 20 nM CPT, ATP luminescence, 48 h; Potency, µM (highest dose often 46.2 µM), actives largely listed as inhibitors; 12% of 420,000 active; AID 686979; also: nearly all actives have a fitted effect of over 55% in size
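Chicken DT40 Tdp1-/- cells stably complemented with human TDP1 were seeded at 400 cells/well in medium containing 20 nM camptothecin, exposed to pin-transferred compounds, and grown at 37 °C for at least 48 hr. Viability was read as ATP luminescence.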
IL-1B inflam inh – inhibitors of inflammasome signaling (IL-1 beta secretion); THP-1 LPS/ATP IL-1B secretion, AlphaLISA, 16 h; stronger effect = lower value; activity change, % at 57.5 µM; 4.7% of 360,000 active; in the data active = activity change below about -50%; inconclusive = mostly about -30% to -49%
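THP-1 cells pretreated 1 hr with compounds (up to 57.5 uM final), then stimulated with LPS (250 ng/mL final) plus ATP (1.25 mM final); secreted IL-1B measured by AlphaLISA after 16 hr, decreased signal indicating inhibition.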
TGFb inhibitor – blocks TGF-b signaling; 1.2% of 410,000 active; Potency, µM (top dose mostly 46.1 µM), usual class: inhibitors; HepG2 CAGA-GFP TGF-b/SMAD3 reporter, GFP fluorescence, 18 h; TGF-beta stimulated, 500 pg/mL final; also: nearly all actives have a fitted effect of over 65% in size
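Read-out: total well GFP (ex488/em500-530) summed from mean per-cell fluorescence. Cells: HEPG2 CAGA-GFP, 1% FBS DMEM, 18 h at 37 degrees C with 500 pg/mL final TGF-beta. Unstimulated wells served as the full-inhibition control; stimulated DMSO wells = 0%.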
HepG2 viability – kills HepG2 cells in TGF-b inhibitor counter-screen | HepG2 CAGA-GFP viability, ATP luminescence, 18 h | Potency, µM (titrated, usually from 46.1 µM), usual class: cytotoxic | 0.76% of 410,000 active | AID 588856
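CellTiter-Glo luminescence gave cytotoxicity after 18 hours at 37 degrees C. The cells were HepG2 CAGA-GFP in 1% FBS DMEM, stimulated with 500 pg/mL TGF-beta after compound addition. %Activity was normalised to no-cell wells (complete cell-killing) and DMSO (no toxicity), and curves were fitted and classified.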
A number is an active result; n = inactive; u = inconclusive; x = no result given. Unless noted, calls follow the shape of the dose curve; as a rule, active = well fitted curve in the direction sought with a large enough effect; inconclusive = small, poorly fitted or top-dose-only effect, or another doubt; inactive = no such curve, though single readings can be large; an effect the other way counts as inactive or inconclusive.

SMILES	TDP1 inh	TDP1 cell noCPT	TDP1 cell CPT	IL-1B inflam inh	TGFb inhibitor	HepG2 viability
COC(=O)C1=C(CCc2ccccc2)NC(=O)NC1c1ccc(Cl)cc1 (stereo not drawn)	x	u	u	-52	u	n
O=C(Cn1ncc2c([nH]c3ccccc32)c1=O)NCCc1ccc(Cl)cc1	n	n	n	n	n	n
COc1cccc(-c2nccc(NC3CCNCC3)n2)c1	20µM	u	u	x	x	x
CCOC(=O)c1c(NC(=O)CCC(=O)O)sc2c1CCCCC2	n	u	u	n	n	n
C[C@]12c3[nH]c4ccc(Cl)cc4c3CCN1C(=O)[C@@H](CC(=O)NCCN1CCOCC1)C[C@@H]2C(=O)N1CCCCC1	n	16µM	u	n	n	n
C/C(=N\NC(=O)c1ccccc1)c1ccccc1F	n	n	n	n	n	n
CC(C)(C)C(=O)N1NC(=Nc2ccccc2)SC1(C)C	n	20.6µM	n	x	n	n
CCN(Cc1nc(-c2ccccc2)no1)C(=O)c1ccc2c(c1)OCO2	n	n	n	n	n	n
Clc1cccc(CN2CCSCC2)c1Cl	x	n	n	n	n	n
COc1cc(C[C@@H]2C(=O)OC[C@H]2Cc2ccc(OC)c(OC)c2)ccc1O	n	2.6µM	2.3µM	n	u	n
CN(C(=O)COC(=O)/C=C/c1cccs1)C1CCCCC1	n	n	n	n	n	n
CCc1cc(Cn2nc(-c3ccccc3)cc2C(=O)NCCOC)on1	x	n	n	n	n	n
CCOc1ccccc1NC(=O)CN1C(=O)COc2ccc(S(=O)(=O)N3CCCCC3)cc21	n	23µM	21µM	x	n	n
COc1ccc(OCCCCc2c(C)n[nH]c2C)cc1	x	u	23µM	n	n	n
CCC(=O)Nc1ccc(CC)cc1-c1nc2ccccc2n(Cc2ccccc2)c1=O	n	u	u	x	n	n
Cc1ccc(S(=O)(=O)N(CC(=O)O)Cc2ccco2)cc1	22µM	n	n	n	n	n
CC(C)Oc1ccc(C(=O)NCC(c2ccc(N(C)C)cc2)N2CCc3ccccc32)cc1 (stereo not drawn)	n	21µM	9.2µM	x	n	n
COC(=O)c1sc(NC(=O)c2ccc(Cn3cc(Cl)cn3)o2)c(C#N)c1C	x	u	16µM	n	n	n
Cn1c(=O)n(CCCOc2ccc(Br)cc2)c2ccccc21	n	u	n	n	n	n
COc1ccccc1N1CCN(c2cc(=O)n(Cc3ccc(F)cc3)c(=O)[nH]2)CC1	n	4.6µM	3.7µM	n	n	n
O=[N+]([O-])c1cc(-c2nc(-c3ccccc3)no2)ccc1NC1CCCC1	n	n	n	x	n	n
Cc1ccc(C(C)C)c(OCCNC(=O)c2ccccc2O)c1	x	26µM	15µM	-81	u	n
CCc1nc2c(OCC(=O)N(C)C)cccn2c1N(C=O)Cc1ccc(OC)cc1	x	n	n	n	n	n
Cc1ccc(N2CCN(C(=O)c3cnn(-c4ccc(C)c(C)c4)c3C3CCNCC3)CC2)c(C)c1	n	6.5µM	6.5µM	x	u	n
CCCCN1C(=O)C(O)(CC(=O)c2c(C)n[nH]c2C)c2cc(Br)ccc21 (stereo not drawn)	n	n	n	n	n	n
CCc1ccc(CNCc2c(C(=O)O)n(Cc3cccc(F)c3)c3cc(OC)ccc23)cc1	n	21µM	23µM	x	u	n
Cc1ccccc1-c1cncnc1NC1CCNCC1	n	n	n	x	x	x
CCc1ccc(NC(=O)c2ccc3c(c2)c(C)c(C)n3Cc2ccccc2)cc1	n	5.2µM	5.8µM	x	n	n
